Screens deposited in PubChem by DiRusso Lab, Biochemistry Department, University of Nebraska.
The full list was thinned out, with hits kept by preference.
Algae TAG accum = inducers of triacylglycerol accumulation in Chlamydomonas reinhardtii algae | Chlamydomonas reinhardtii TAG, Nile Red fluorescence, 72 h | calls only at 10 µM (by protocol) | hit rate 0.84% among 44,000 | AID 1159537; call rule not given here;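 also: hits raise Nile Red signal meaning more stored TAG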
Starred values were filed as active, the others as inactive; i = inactive; + = active, no number.

SMILES | Algae TAG accum
CC(CCc1ccccc1)N1CCN(c2ccccc2F)CC1 (stereo unspecified) | i
COc1ccc(CNC2CCCC(C)C2)cc1 (stereo unspecified) | +
Fc1ccccc1N1CCN(CC2CCCCC2)CC1 | +
O=C(Nc1ccccc1C(=O)O)c1cccc(NC(=O)c2cccs2)c1 | i
O=S(=O)(Nc1ccc(F)cc1)c1ccc(F)cc1 | i
CCCOc1ccc(OCCN(C)C)cc1 | i
N#C/C(=C\c1ccco1)c1nn(-c2ccccc2)c(N)c1C#N | i
COc1ccc(-c2csc(/C(C#N)=C/c3cccs3)n2)cc1 | i
Cc1cc(C)c(NC(=O)COc2ccccc2[N+](=O)[O-])c(C)c1 | +
O=C(CSc1nnc2c(n1)[nH]c1ccccc12)N1CCCc2ccccc21 | i
Cc1ccc(OCC(O)CN(C)C2CCCCC2)cc1C (stereo unspecified) | +
O=C(O)C1C2C=CC(O2)C1C(=O)Nc1ccccc1F (stereo unspecified) | +
O=C(Nc1ccc(Cc2ccc(NC(=O)c3ccco3)c(O)c2)cc1O)c1ccco1 | i
COc1cc(NC(=O)CSCc2ccccc2)c(C(=O)O)cc1OC | i
Cc1ccc(OCC(=O)N2CCOCC2)c(C)c1 | i
Cc1nc2ccc(NC(=O)N3CCCCCC3)cc2nc1C | i
O=[N+]([O-])c1ccc(CN2CCc3ccccc3C2)cc1 | +
CN1C(=O)C(=O)C(=C(O)c2ccc(Cl)cc2)C1c1ccccc1 (stereo unspecified) | i
O=[N+]([O-])c1ccc(N2CCN(Cc3ccccc3)CC2)nc1 | i
COc1cc(OC)cc(C(=O)N2CCC(C(=O)Nc3cccc(Br)c3)CC2)c1 | i
CC(C)Oc1ccc(CC(=O)c2ccc(O)cc2O)cc1 | i
O=C(CN1CCCCC1)NCC12CC3CC(CC(C3)C1)C2 | +
CCOc1ccc(N2CC(C(=O)Nc3cccc(OC)c3)CC2=O)cc1 (stereo unspecified) | i
Cc1cccc(OCCCC(=O)Nc2ccccc2C)c1 | i
COc1ccc(N(C(C)C(=O)Nc2ccc(Oc3ccccc3)cc2)S(C)(=O)=O)cc1 (stereo unspecified) | i
SMILES | Algae TAG accum
NC(=O)C1CCN(CC2CC=CCC2)CC1 (stereo unspecified) | i
O=C(Nc1ccc2oc(-c3ccncc3)nc2c1)c1ccc(-c2ccccc2)o1 | i
O=C(O)c1cc(NC(=O)c2ccc(I)cc2)cc(C(=O)O)c1 | i
CCOc1cc(C(=O)Nc2ccc([N+](=O)[O-])cc2Cl)cc(OCC)c1OCC | i
Cc1ccc(OCC(O)CN2CCN(Cc3ccccc3)CC2)cc1C (stereo unspecified) | i
COc1cc(C)c(CN2CCCN(C)CC2)cc1C | +
CCOc1ccccc1C(=O)NC1CCC(NC(=O)c2ccccc2OCC)CC1 (stereo unspecified) | i
Cc1ccc(C(=O)Nc2ccc([N+](=O)[O-])cc2)cc1Br | i
O=C(Nc1ccc2c(c1)OCO2)c1ccccc1[N+](=O)[O-] | i
COc1ccc(N2C(=O)CC(N3CCC(C(O)(c4ccccc4)c4ccccc4)CC3)C2=O)cc1 (stereo unspecified) | i
Cc1ccc(S(=O)(=O)c2ccc(C)c(C)c2)cc1C | i
COc1ccc(C(=O)Nc2sc3c(c2C(N)=O)CCC(C)C3)c(OC)c1 (stereo unspecified) | +
CC(C)c1ccc(CN2CCC(O)CC2)cc1 | i
O=C(Nc1c[nH]c(=O)[nH]c1=O)c1ccc(Cl)cc1 | i
O=[N+]([O-])c1ccc(CNC2CCCCCC2)cc1 | +
CC(C)c1ccccc1NC(=O)CSc1ccccc1 | i
Cc1ccc(OCCCCn2ccnc2)c(Br)c1 | i
O=C(Nc1cccc(C(=O)Nc2ccccc2Cl)c1)c1cccnc1 | i
Cc1ccccc1OCCCN1CCOCC1 | i
c1ccc(CN2CCC(N3CCN(C4CC5CCC4C5)CC3)CC2)cc1 (stereo unspecified) | +
O=C(c1cc(F)c(F)cc1Cl)N1CCN(c2ccc(F)cc2[N+](=O)[O-])CC1 | i
Clc1ccccc1-c1nnc(-c2ccccc2Cl)o1 | i
CCCC(C)C(=O)N1CCN(c2ccc([N+](=O)[O-])cc2)CC1 (stereo unspecified) | i
CCC(=O)Nc1cccc(-c2nnc(SCc3ccccc3Cl)n2C)c1 | i
Cc1ccc(OCCCCN2CCOCC2)cc1 | +
O=C(CNC(=O)C1CCCCC1)Nc1nc(COc2ccccc2)cs1 | i
O=C(Nc1cccc(Cl)c1)c1ccc([N+](=O)[O-])cc1Cl | i
O=C(CN1CCCCC1)Nc1ccccc1NC(=O)CN1CCCCC1 | i
O=C(Nc1cccc(NC(=O)c2ccccc2Cl)c1)c1ccc([N+](=O)[O-])cc1 | i
O=C(c1ccc(CN2CCOCC2)cc1)N1CCN(c2ccc(F)cc2)CC1 | i
